Inconclusive results are not listed. Where a call stands in place of a potency, no number is given. Calls of active or inactive are those of the source. Calls come from the whole dose curve; as a rule, active = well fitted curve in the direction sought with a large enough effect; inconclusive = small, poorly fitted or top-dose-only effect, or another doubt; inactive = no such curve, though single readings can be large; an effect the other way counts as inactive or inconclusive.
Columns and labels:
[1] = target: Aldehyde dehydrogenase, mitochondrial (Homo sapiens) (UniProt P05091); experiment: qHTS for Inhibitors of the Aldehyde Dehydrogenase Family (ALDH2) Primary screen (AID 2061308); note: nearly all actives have a fitted effect of over 55% in size
[2] = target: Retinaldehyde dehydrogenase 3 (Homo sapiens) (UniProt P47895); experiment: qHTS for Inhibitors of the Aldehyde Dehydrogenase Family (ALDH1A3) Primary screen (AID 2061315)

Compound	Potency [1]	Potency [2]
O=S(=O)(c1ccc2c(c1)OCCO2)C1CCC(O)CC1 (stereo not drawn)	inactive	inactive
CC1(C)CC[C@]2(C(=O)O)CC[C@]3(C)C(=CCC4[C@@]5(C)C[C@@H](O)[C@H](O)C(C)(C)C5CC[C@]43C)C2C1 (stereo partly drawn)	inactive	inactive
Cc1ccc(-c2nn(CC(=O)N(C)C(C)c3ccco3)c(=O)cc2C)cc1 (stereo not drawn)	inactive	inactive
O=C(OCC#CCSc1nnc(-c2cccc3ccccc23)o1)c1sc(Cl)c(Cl)c1Cl	inactive	inactive
COC1C=C([C@@H]2CC=C3[C@@]4(C)C(CC[C@]32C)[C@@]2(C)C=CC(=O)C(C)(C)C2C[C@H]4OC(C)=O)C(=O)O1 (stereo partly drawn)	inactive	inactive
COc1cccc(-c2nnc3n2N=C(c2cc(OC)ccc2OC)CS3)c1	inactive	inactive
O=C(Cc1nnc(-c2cc3ccccc3[nH]2)o1)Nc1cc(C(F)(F)F)ccc1Cl	inactive	inactive
Oc1cccc2cc(-c3ccccc3)cnc12	inactive	inactive
CCCn1c(-c2ccc(F)cc2)nc2c(NCCN3CCCC3)nc(C)nc21	inactive	inactive
Cc1ccc(C(=O)NC2CCN(C#N)CC2)cc1	inactive	inactive
O=C1c2ccccc2C(=O)N1c1ccc2ncccc2c1	inactive	inactive
O=c1c2ccc(Cl)cc2nc2sc(Nc3ccc4c(c3)CCC4)nn12	inactive	inactive
Cc1cc(-c2nc(Nc3ccc(F)c(F)c3)c3ccccc3n2)cc(C)n1	inactive	inactive
Fc1ccc(-c2ccc(CNc3nc(-c4ccccc4C(F)(F)F)nc4ccccc34)cc2)cc1C(F)(F)F	inactive	inactive
